# Tg IFNy HTS: T. gondii growth inhibition with IFN-gamma, primary screen, cell-based | Toxoplasma gondii growth in IFN-gamma-treated host cells; active compounds read low | activity change, negative = inhibition, % (test concentration not listed) | hit rate 3.8% among 69,000; in the data active = activity change below about -70%, passing the limit was not always enough;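 also: host cells are HeLa cells infected with Toxoplasma gondii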
# * = called active by the depositor; i = inactive; ! = a repeat was not active. The entries come from a sample that favours hits as a whole.
SMILES,Tg IFNy HTS
O=C(Nc1nnc(SCc2ccccc2)s1)C1COc2ccccc2C1 (stereo not drawn),-83.3*
CCN1C(=O)CCc2cc(NS(=O)(=O)Cc3ccc(Cl)cc3)ccc21,-41.0
O=C(c1cnn2c1CCCC2)N1[C@@H]2CC[C@H]1CC(O)C2 (stereo partly drawn),12.7
CC1CCN(c2ncnc3c2cnn3CC(=O)Nc2cccc(Cl)c2)CC1,-86.8*
Cc1cc2cc(NC(=O)CNC(=O)c3nc4ncccn4n3)cc(Cl)c2o1,5.2
O=C1C(Cl)=C(NCCN2CCOCC2)C(=O)c2ncccc21,-80.3*
Cc1cccc(N2C[C@@H]3CN(c4cccnc4)C(=O)[C@@H]3C2)n1,21.4
Cc1noc(C)c1NC(=O)Nc1ccc2c(c1)C(=O)N([C@@H](C)CO)C[C@H](C)[C@H](CN(C)S(=O)(=O)c1cccs1)OCCCC[C@H](C)O2,311.8
Cc1oc(-c2ccccc2)nc1CN1C(=O)CSc2ccc(S(=O)(=O)N3CCCCCC3)cc21,-95.2*
COc1cccc(CNC(=O)c2cc3c(s2)CCN3C(=O)CN(C)C)c1,-6.3
Cc1cccc(-c2nc(Cn3nnc(C(=O)NCc4ccc(Br)cc4)c3C)c(C)o2)c1,-32.0
COc1ccccc1OCC(=O)NCCc1sc(-c2ccc(F)cc2)nc1C,6.5
Cc1cccc(-c2nc(Cn3nnc(C(=O)NCc4ccc(F)c(Cl)c4)c3C)c(C)o2)c1,-93.3*
CC(C)CCNC(=O)c1nc(-c2cccc(F)c2)n2c1CCCCC2,-42.3
Cc1ccccc1NC(=O)N1C[C@@H](O)[C@H](NCCc2ncccc2C)C1,39.6
O=C1CCC2(CCN1)CCN(c1ncc(Cl)cn1)CC2,8.5
COc1ccc(N2CCN(C(=O)c3cc4cccnc4n(Cc4ccc(F)cc4)c3=O)CC2)cc1,32.9
CCCSc1ccc2nc(NC(=O)OC)[nH]c2c1,-78.0*!
Cc1nc(-c2ccccc2)sc1C(=O)Nc1ccc(-n2c(C)nc3ccccc3c2=O)cc1,2.3
CC(=O)N1CC[C@@H]2C(=O)N(c3ccsc3)CCO[C@@H]2C1,2.0
CC(=O)c1cc(C(=O)NCCc2nc(-c3cccnc3)n[nH]2)cs1,-36.3
CC1CCN(C(=O)c2cc3cccnc3n(Cc3ccc(F)cc3)c2=O)CC1,14.6
Cn1cc(C(=O)Nc2ccc(N3CCCC3)c3nonc23)c2ccccc2c1=O,3.5
Cc1cc(F)ccc1NS(=O)(=O)c1cc2c3c(c1)CCN3C(=O)CC2,-45.1
CCN1C(=O)CCc2cc(NS(=O)(=O)c3ccc(C#N)cc3)ccc21,-101.9*
SMILES,Tg IFNy HTS
O=C(NC1CCN(Cc2cccc(O)c2)CC1)c1ncn[nH]1,-1.3
COC(=O)c1ccc(S(=O)(=O)NCc2csc3ccc(Cl)cc23)n1C,-56.7
COC(=O)C1(Cc2ccccc2-c2ccc(F)c(F)c2)CCOCC1,-16.7
CN1CCn2c(-c3ccc(F)cc3)cnc2C12CCN(c1ncccn1)CC2,-26.6
CC(=O)Nc1ccc(C)c(NC(=S)Nc2ccc(Cl)c(Cl)c2)c1,23.4
Cc1nccc([C@H]2C[C@H]3CCN(C(=O)c4c(C)noc4C)C[C@@H]3O2)n1,-59.3
CN(Cc1ccc(-n2cccn2)cc1)Cc1cnc(N2CCOCC2)s1,-0.3
CCc1ncc(C(O)c2ccc(OC)cc2)n1C (stereo not drawn),11.9
COc1ccc(-c2ccc(C(=O)N3CCCC(c4ccccc4)CC3)cn2)cc1 (stereo not drawn),-27.5
CCC1(O)CC2CN(CCc3c([nH]c4ccccc34)C(C(=O)OC)(c3cc4c(cc3OC)N(C)C3C(O)(C(=O)OC)C(C(=O)OC)C5(CC)C=CCN6CCC43C65)C2)C1 (stereo not drawn),-86.3*
COc1ccc(-c2ccccc2[C@@H]2[C@@H](C#N)N(C(=O)NC3CCCCC3)[C@H]2CO)cc1,6.4
O=C(Cn1ncc2c(N3CCCCC3)ncnc21)Nc1cccc(Cl)c1,-46.6
COc1cccc(NC(=O)CN2C(=O)CCc3cc(S(=O)(=O)N4CCC(C)CC4)ccc32)c1,-40.9
CCn1c(-c2cc(NC(=O)c3cccnc3)n[nH]2)cc2cc(OC)ccc21,69.3
CC(=O)N1CCCc2sc(C(=O)NCC3CCCO3)nc21 (stereo not drawn),-28.5
COc1ccc(CC(=O)N2C[C@H]3C[C@@H](Cc4nc(C)no4)O[C@@H]3C2)cc1,0.0
COc1ccc(-c2ccc([C@H]3[C@@H](C#N)N(C(=O)NC(C)C)[C@H]3CO)cc2)cc1,-75.7*
COc1ccc(S(=O)(=O)Nc2ccc3c(c2)CCC(=O)N3CC(C)C)cc1,29.6
COc1ccc(C(=O)Nc2ccc3c(c2)nc(C(F)(F)F)n3C)cn1,20.3
O=C(NCCc1csc(-c2ccccc2)n1)C1CCN(C(=O)c2ccccc2Br)CC1,-11.2
O=C(NCc1cccnc1)c1c(O)c2ccccc2n(-c2ccccc2)c1=O,-5.1
CNCCCC1c2ccccc2C=Cc2ccccc21,-80.7*!
Cn1cc(N2C[C@@H]3CN(Cc4ccoc4)C[C@H]3C2=O)cn1,14.0
Cc1oc(-c2ccccc2Cl)cc1C(=O)N1CCNC(=O)CC1,-31.4
Cc1cc(C)nc(CCNC(=O)c2cccc(NCc3sccc3C)c2)n1,24.5
SMILES,Tg IFNy HTS
CN(C)S(=O)(=O)c1ccc2c(c1)cc(C(=O)N1CCCCC1)n2Cc1ccncc1,76.5
c1cnc(-c2cc(NC3CCNCC3)nc3[nH]ccc23)cn1,-18.9
C[C@@H]1CN(Cc2ccccc2F)CCN1Cc1ccc(-c2nc3ccccc3s2)o1,147.2
COc1cccc(-n2c(=O)c(C(=O)NCCc3cccs3)c(O)c3cccnc32)c1,30.4
CC(=O)O[C@H]1C[C@@H](O)C(C)(C)C2C[C@@H](OC(C)=O)[C@]3(C)C(CC[C@@]4(C)[C@H](c5ccoc5)OC(=O)C5OC543)[C@]21C (stereo partly drawn),17.9
c1ccc(OCC23CCCOC2CCN(c2ncccn2)C3)nc1 (stereo not drawn),2.3
COc1ccc(C(=O)NCCc2sc(-c3ccc(F)cc3)nc2C)c(OC)c1,-86.9*
O=S(=O)(O)c1cc(I)c(O)c2ncccc12,9.9
C[C@H](CO)N1C[C@H](C)[C@H](CN(C)C(=O)NC2CCCC2)Oc2cc(-c3cncnc3)ccc2S1(=O)=O,43.7
COCCN(Cc1cnn(C)c1)C(=O)c1ccccc1OC(F)F,6.3
Cc1nc2ccccn2c1-c1csc(NC(=O)c2ccc(Br)cc2)n1,-78.0*
C=C(C)COc1ccccc1CN1[C@@H]2CC[C@H]1CNC(=O)C2,0.2
N#Cc1c(NC(=O)C2CC(c3cccc(Br)c3)=NO2)sc2c1CCC2 (stereo not drawn),-20.2
O=C(CCC1CCCO1)Nc1ncc(Cc2cccc(C(F)(F)F)c2)s1 (stereo not drawn),-99.3*
CSc1ccc2c(c1)N(CCC1CCCCN1C)c1ccccc1S2 (stereo not drawn),-95.3*!
O=c1c2ccccc2oc2ccccc12,14.8
CCOc1ccc(NC(=O)Cn2c(=O)cc(C(=O)N3CCCC3)c3ccccc32)cc1,3.5
Cc1ccc2c(c1)cc(C(=O)NCCc1nc3cc(C)c(C)cc3[nH]1)n2C,6.5
CC(C)n1c(SCC(=O)O)nc2ccccc21,28.9
CN(C)C(=O)COCC12CCCOC1CCN(C(=O)N(C)C)C2 (stereo not drawn),8.3
COCCN1C[C@@H]2CCN(C(=O)c3ccccn3)CC[C@H]2S1(=O)=O,-3.3
